# Cycloheximide cs: counter-screen hit for Shiga toxin inhibitors, cycloheximide; 300,000 compounds, 12% hits; cell reporter, cycloheximide protein synthesis inhibition counterscreen; max response, %; AID 2314; in the data active means max response mostly above about 13%, no sharp cut-off; inactive means mostly below about 14%; further: read at 38.3 µM for the half of the compounds with a filed dose; 0% is about no effect
# FBPA Giardia inh: inhibitors of Giardia lamblia fructose-1,6-bisphosphate aldolase; Potency, µM (titrated, usually from 59.6 µM), inactives show at the top dose activity, negative = inhibition, hits mostly inhibitors; purified Giardia FBPA; 290,000 compounds, 0.71% hits; A8B2U2; AID 2451; further: potency means the concentration at half of the fitted maximal effect; on the % scale 0 is the no-effect control and ±100 the full control effect; nearly all actives have a fitted effect of over 55% in size
# Target sequence (A8B2U2 whole entry, looked up): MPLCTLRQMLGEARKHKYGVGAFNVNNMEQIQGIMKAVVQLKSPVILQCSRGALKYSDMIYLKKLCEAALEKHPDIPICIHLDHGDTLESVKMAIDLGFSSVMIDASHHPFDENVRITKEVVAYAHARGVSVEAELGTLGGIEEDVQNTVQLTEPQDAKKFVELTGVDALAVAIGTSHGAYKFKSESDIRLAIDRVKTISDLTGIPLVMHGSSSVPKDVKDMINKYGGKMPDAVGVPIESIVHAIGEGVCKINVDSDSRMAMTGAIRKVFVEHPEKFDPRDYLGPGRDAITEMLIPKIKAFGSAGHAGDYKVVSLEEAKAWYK
#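 40 nM FBPA preincubated 10 min at RT with compound (up to 57.5 uM final), then substrate plus GAPDH/TPI/NAD/arsenate coupling and diaphorase/resazurin added. Fluorescence read after 20 min at RT, 525/598 nm.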
# NS1 inh: blocks influenza NS1 protein function; Potency, µM (top dose mostly 46.1 µM), without a hit: top-dose activity, positive = more growth; 270,000 compounds, 0.4% hits; calls by dose curve; further: potency means the concentration at half of the fitted maximal effect; actives are rising curves; nearly all actives have a fitted effect of over 50% in size
#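 Recovery from NS1-induced slow growth read by OD600 in budding yeast switched to galactose assay medium (pH 6.0, -URA) at 1:100 dilution. Compound 23 nl per well; the matching strain lacking NS1 serves as control.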
# Shiga inhibitor: inhibitors of Shiga toxin in Vero cells; Vero cells, Shiga toxin protein synthesis inhibition reporter; 290,000 compounds, 9.2% hits; inhibition, % at 38.7 µM; in the data active means inhibition mostly above about 28%, no sharp cut-off; inactive means mostly below about 43%; further: 0% is about no effect
# Pf growth 96h: P. falciparum growth inhibition at 96 hours; 320,000 compounds, 6.9% hits; AID 504834; P. falciparum luciferase reporter growth, 96 h; Potency, µM (series often up to 28.7 µM), for the others: at the top dose activity change, negative = inhibition, usual class: inhibitors; further: potency means the concentration at half of the fitted maximal effect; on the % scale 0 is the no-effect control and ±100 the full control effect
#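 Infected RBCs, 2% Hct / 0.05% parasitemia final; luciferase-reporter P. falciparum; cpd 96 h, 37 C, 5% CO2; luciferase detection reagent; luminescence.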
# Pf growth 48h: inhibits P. falciparum growth in the first generation, 48 h; AID 504832; Potency, µM (series often up to 28.7 µM), without a hit: top-dose activity change, negative = inhibition, usual class: inhibitors; P. falciparum luciferase growth in erythrocytes, 48 h; 310,000 compounds, 5.9% hits; further: potency means the concentration at half of the fitted maximal effect; on the % scale 0 is the no-effect control and ±100 the full control effect
#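 A one-generation exposure of luciferase-tagged malaria parasites in RPMI 1640/Albumax erythrocyte culture, 37 C and 5% CO2. Inhibition is inferred from decreased luminescence after adding detection reagent.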
# * marks the source's active call; other numbers are inactive results; ? = inconclusive; nt = no result shown; + = active, no number; [ ] = remark or other dose. Shown are actives, neighbours in structure and some others; about 21% of the full set was active somewhere. Unless noted, the call rests on the fitted dose curve; in most records, active means well fitted curve in the direction sought with a large enough effect; inconclusive means small, poorly fitted or top-dose-only effect, or another doubt; inactive means no such curve, though single readings can be large; an effect the other way counts as inactive or inconclusive.
SMILES,Cycloheximide cs,FBPA Giardia inh,NS1 inh,Shiga inhibitor,Pf growth 96h,Pf growth 48h
O=C(Nc1cccc(S(=O)(=O)N2CCCCC2)c1)c1ccccc1NS(=O)(=O)c1ccc(F)cc1,0,18%,6%,24,8.3µM*,12µM*
Cc1ccc(Nc2nc(-c3sc(NC(=O)c4ccc([N+](=O)[O-])cc4)nc3C)cs2)cc1,1,-11%,-2%,-6,2.6µM*,9.3µM*
Nc1nc(Nc2cccc(F)c2)nc(NCc2ccco2)c1[N+](=O)[O-],13*,-1%,-3%,36,?,-29%
CCOc1cc(C(=O)OC(C)C(=O)Nc2ccc(NC(C)=O)cc2)ccc1OCC(=O)N1CCCCC1 (stereo unspecified),-1,nt,-4%,8,?,-16%
Cn1cccc1Cc1nnc(SCC(=O)NC2CCCC2)n1CCc1ccccc1,-3,2%,?,-2,8.3µM*,nt
Cc1cnc(CNc2cc(-c3cccc(C#N)c3)ncn2)cn1,nt,1%,nt,nt,nt,nt
COc1cccc(-c2nnc(NC(=O)c3ccco3)s2)c1,32*,nt,-21%,96*,-22%,87%
COc1ccc(-n2c(N)c(C#N)c3ccc([N+](=O)[O-])cc3c2=O)cc1,21,?,10%,+,59%,63%
Cc1cnc(CNc2cc(-c3ccccc3C)ncn2)cn1,nt,-13%,nt,nt,nt,nt
CCCn1cc(S(=O)(=O)CC(=O)NC2CCCCC2)c2ccccc21,-1,3%,-2%,-8,?,-14%
Cc1c(C(=O)N(Cc2nnc(-c3ccccc3Cl)o2)C2CC2)oc2ccccc12,nt,nt,nt,nt,-25%,?
Cc1[nH]nc2c1C(c1ccc(OC(=O)c3ccco3)cc1)C(C#N)=C(N)O2 (stereo unspecified),-2,0%,-2%,-11,-80%,3%
CCCC(NC(=O)CCc1c(C)c2cc3c(-c4ccccc4)coc3cc2oc1=O)C(=O)O (stereo unspecified),-1,9%,12%,-1,3%,-3%
CN(C)S(=O)(=O)N1CCC(Oc2cccc(C(=O)NC3CCCCCC3)c2)CC1,-2,nt,-21%,17,?,?
N#C/C(=C(\O)Cc1ccccc1)c1nc2ccccc2[nH]1,1,-5%,6%,-4,nt,nt
CC(C)C(=O)Nc1ccc(-c2csc(-c3ccccc3)n2)cc1,61*,0%,5%,81*,126%,49%
CCOC(=O)C(C(C)=O)c1c(Br)c(O)c(O)c2c(C(=O)c3ccc(C)cc3)coc12 (stereo unspecified),19*,?,-60%,34,nt,nt
CC(=O)Oc1cccc(C(=O)Nc2ccc3c(c2)C(=O)N(CC2CCCO2)C3=O)c1 (stereo unspecified),7,nt,10%,-4,4%,?
CCCCNC(=O)NS(=O)(=O)c1ccc(C(=O)O)cc1,-4,-1%,nt,-10,nt,nt
CC(C)CC(=O)O/N=C1\C(=O)N(Cc2ccc(Cl)cc2)c2ccc([N+](=O)[O-])cc21,-3,-1%,-7%,-8,5.2µM*,?
CC(=O)c1ccc(NC(=O)CCCC(=O)c2ccccc2)cc1,-4,-7%,-1%,-16,5%,-17%
CCCCN1c2ccccc2N(CCCO)c2cc(C)nnc21,14*,-5%,-248%,23,?,?
O=C1COc2ccc(S(=O)(=O)N3CCC(C(=O)NCc4ccccc4)CC3)cc2N1,-2,nt,6%,33,-6%,2%
CN1CCN(S(=O)(=O)c2cccc3nsnc23)CC1,-3,-4%,-2%,32,?,15%
CC1CCN(S(=O)(=O)c2ccc3c(c2)oc(=O)n3CC(=O)NCc2ccc3c(c2)OCO3)CC1,-10,-1%,-93%,-18,?,nt
SMILES,Cycloheximide cs,FBPA Giardia inh,NS1 inh,Shiga inhibitor,Pf growth 96h,Pf growth 48h
CNc1ccnc(-c2ccccc2C(F)(F)F)n1,nt,-4%,nt,nt,nt,nt
C/C=C(/C)C(=O)OC1c2c(ccc3ccc(=O)oc23)OC(C)(C)C1OC(=O)/C(C)=C\C (stereo unspecified),-4,-13%,2%,-7,1.5µM*,?
CCOc1cc(C2C(C#N)=C(N)Oc3n[nH]c(CC)c32)ccc1OCCN1CCOCC1 (stereo unspecified),-2,0%,-6%,0,9.3µM*,?
COc1ccc(-c2noc(CCC(=O)Nc3cc(Cl)c(OC)cc3OC)n2)cc1,41*,-15%,-14%,46*,?,nt
CCCCC1(Cc2ccc(OC)c([N+](=O)[O-])c2)C(=O)N(c2ccccc2)N(c2ccccc2)C1=O,-1,-8%,9%,-10,?,1.5µM*
CC(C)Nc1nc(-c2cccnc2)nc(-c2ccccc2)c1C#N,-4,-1%,3%,-3,?,8.3µM*
O=C(CSc1cn(CCNC(=O)c2cccs2)c2ccccc12)NC1CCCCC1,1,-2%,-10%,12,?,?
CCCn1cc(SCC(=O)NC2CCCC2)c2ccccc21,13,6%,-14%,19,?,9.3µM*
CCc1ccccc1NC(=O)COc1cccc2ccc(C)nc12,-5,6%,-16%,-2,-3%,-11%
CSc1ccc(-c2nnn(Cc3ccc(C)cc3)n2)cc1,21*,-1%,-8%,24,-20%,nt
O=C(CCC1CCCC1)NNC(=O)c1cccc(Cl)c1,6,nt,-10%,-1,?,84%
O=C(N/N=C/c1cccc([N+](=O)[O-])c1)c1ccccc1-n1cccc1,4,?,nt,28*,0%,-12%
CCC1(CC)NC(=O)N(CC(=O)OCC(=O)Nc2ccc(OC(F)(F)F)cc2)C1=O,nt,nt,nt,nt,0%,16%
CCOC(=O)N/N=C1/C[C@@H](O)[C@@H](O)[C@@H]2[C@@H]3C(=O)N(C4CCCCC4)C(=O)[C@H]3CC[C@H]12,nt,4%[12.9 µM],nt,nt,nt,nt
CS(=O)(=O)N1CCN(C(=S)NCc2ccc(F)cc2)CC1,-4,2%,2%,-5,-26%,-1%
CC(C)(C)Cc1nnc(NC(=O)c2ccco2)s1,32*,-22%,-11%,42*,?,19%
CCOC(=O)N/N=C1/C[C@@H](O)[C@@H](O)[C@@H]2[C@H]3C(=O)N(c4ccc(F)cc4F)C(=O)[C@@H]3CC[C@H]12,nt,-1%[12.9 µM],nt,nt,nt,nt
C=C(C)C1COc2cc3oc(=O)ccc3cc2O1 (stereo unspecified),nt,0%,nt,nt,nt,nt
Cc1nnc(NC(=O)c2ccco2)s1,1,-1%,-6%,-11,77%,-4%
CN(C)c1ccnc(Oc2ccc(C(C)(C)C)cc2)c1C#N,37*,-1%,-9%,73*,?,?
Cc1ccc(-c2nc(N3CCOCC3)sc2C(=O)N2CCOCC2)cc1,11,-1%,-13%,24*,14%,12%

# Bioassay records deposited in PubChem by National Center for Advancing Translational Sciences (NCATS).
